Screening data: PubChem BioAssay, National Center for Advancing Translational Sciences (NCATS)
An excerpt weighted towards active compounds, which were near 12% of everything screened.
HP1b chromo inh: blocks HP1-beta chromodomain binding to methylated histone tails | Potency, µM (highest dose often 114 µM), actives largely listed as inhibitors | 0.56% of 390,000 active | AlphaScreen HP1-beta / biotin-H3K9me3 peptide binding; also: nearly all actives have a fitted effect of over 70% in size
Target sequence (P83916 whole entry, looked up): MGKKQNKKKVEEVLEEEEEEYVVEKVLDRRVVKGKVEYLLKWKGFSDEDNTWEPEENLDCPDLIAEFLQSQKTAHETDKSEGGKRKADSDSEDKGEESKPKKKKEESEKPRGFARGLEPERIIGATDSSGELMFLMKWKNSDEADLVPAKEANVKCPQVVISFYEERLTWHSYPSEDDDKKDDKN
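AlphaScreen: HP1-beta (50 nM) preformed 30 min with biotin-H3(1-18)K9me3 peptide (50 nM) in PBS pH 7.4, 0.01% Tween-20. Compound added for 30 min at RT, then streptavidin donor/nickel chelate acceptor beads (10 ug/mL) for 30 min.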
BAZ2B block: inhibitors of human BAZ2B bromodomain. AlphaScreen BAZ2B-H3K14Ac peptide displacement. Q9UIF8. Potency, µM (top dose mostly 114 µM), most hits filed as inhibitors. 4.4% of 360,000 active. AID 504333; also: nearly all actives have a fitted effect of over 60% in size
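Inhibition is scored as reduced AlphaScreen emission. The BAZ2B/b-H3(5-23)K14Ac complex (50 nM each) in PBS pH 7.4, 0.01% Tween-20 meets compound (up to 110 uM) for 30 min at RT before bead addition.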
L3MBTL1 block: L3MBTL1 (human) inhibition. 0.66% of 230,000 active. Q9Y468. Potency, µM (top dose mostly 57.1 µM), usual class: inhibitors. AID 485360. AlphaScreen L3MBTL1–H3K9me1 peptide binding; also: nearly all actives have a fitted effect of over 60% in size
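First, the protein-peptide complex forms for 30 min at room temperature (L3MBTL1 50 nM, biotinylated H3K9me1 peptide 75 nM). Next, compounds are pin-transferred and incubated 30 min. Finally, AlphaScreen beads are added and read after 30 min.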
Sfp PPTase inh: blocks B. subtilis Sfp PPTase activity | Biochemical Sfp PPTase activity, qHTS | Potency, µM, usual class: inhibitors | AID 1490 | 3.5% of 310,000 active;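 also: the enzyme is Sfp with the accession as filed and its product quenches rhodamine fluorescence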
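Fluorescence-quenching assay with 15 nM Sfp, 5 uM rhodamine-CoA and 12.5 uM BHQ-2-labelled ybbR peptide in pH 7.6 Hepes/MgCl2 buffer. Enzyme was pre-incubated with compound for 15 min at room temperature. Rate was taken from the 30-min fluorescence change (525/598 nm).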
G9a block: inhibitors of human histone lysine methyltransferase G9a. Q96KQ7. G9a H3K9 monomethylation, AlphaScreen, 2 h. 8.8% of 350,000 active. Potency, µM (top dose mostly 102 µM), usual class: inhibitors; also: nearly all actives have a fitted effect of over 75% in size
Target sequence (Q96KQ7 913-1193 limits assumed): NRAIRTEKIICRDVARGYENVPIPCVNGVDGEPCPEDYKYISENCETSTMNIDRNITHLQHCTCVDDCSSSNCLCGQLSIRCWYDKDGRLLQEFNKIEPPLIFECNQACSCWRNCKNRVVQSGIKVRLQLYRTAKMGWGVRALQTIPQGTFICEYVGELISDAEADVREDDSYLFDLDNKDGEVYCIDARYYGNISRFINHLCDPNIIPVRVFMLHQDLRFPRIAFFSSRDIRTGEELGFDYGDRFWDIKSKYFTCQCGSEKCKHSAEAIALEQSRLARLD
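Readings reflect AlphaScreen signal from monomethyl-H3K9 antibody detection. HMT at 20 nM; substrate b-H3K9 500 nM; cofactor SAM 20 uM; 2 h RT reaction; compounds tested as titrations in qHTS with 15 min preincubation.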
JMJD2A Tudor inh: inhibitors of human JMJD2A Tudor domain; O75164; AlphaScreen JMJD2A-Tudor / H3K4me3 peptide binding; Potency, µM (top dose mostly 114 µM), most hits filed as inhibitors; 4.4% of 390,000 active; also: nearly all actives have a fitted effect of over 50% in size
Numbers stand for hits; - = inactive; ? = inconclusive; . = no result shown; [ ] = remark or other dose. Calls follow the shape of the dose curve; as a rule, active = well fitted curve in the direction sought with a large enough effect; inconclusive = small, poorly fitted or top-dose-only effect, or another doubt; inactive = no such curve, though single readings can be large; an effect the other way counts as inactive or inconclusive.

SMILES	HP1b chromo inh	BAZ2B block	L3MBTL1 block	Sfp PPTase inh	G9a block	JMJD2A Tudor inh
Cc1c2cnn(-c3ccccc3)c(=O)c2c(C)n1CCCC(=O)Nc1cc(F)ccc1F	-	-	.	.	-	-
CCCOc1ccc(C(=O)NNC(=S)NC(C)=O)cc1	-	-	-	?	?	28µM
Cc1ccc(S(=O)(=O)NNC(=O)C2CCN(Cc3ccccc3)CC2)cc1	-	-	-	-	-	79µM
COc1cc(C2CC(=O)Oc3c2c(=O)n(C)c2ccccc32)cc(OC)c1OC (stereo unspecified)	?	50µM	-	-	-	-
Cc1ccc(C(=O)n2c(=S)nc3ccccn32)cc1	.	-	.	?	25µM	.
O=C(C1COc2ccccc2O1)N(Cc1cccnc1)c1nc2ccc(Cl)cc2s1 (stereo unspecified)	-	-	.	.	-	-
CCOC(=O)CC(NC(=O)CCc1c(C)nc2c(c(C)nn2-c2ccc(C)c(C)c2)c1C)c1ccc(C)cc1 (stereo unspecified)	-	-	.	.	-	-
Cc1ccc2oc(=O)c(/C=C(\O)CC(C)C)nc2c1	-	-	-	-	50µM	-
NC(=O)c1c(NC(=O)c2cc(-c3ccc(F)cc3)on2)sc2c1CCCC2	-	-	.	.	1.8µM	-
COc1cc2c(C(=O)N3CCN(c4cccc(C)c4)C(C)C3)cn(CC(C)C)c(=O)c2cc1OC (stereo unspecified)	-	?	.	.	-	-
CCCCC1CCC(C(=O)N2CC(=O)Nc3ccc(C)cc3C2c2ccc(F)cc2)CC1 (stereo unspecified)	-	-	.	.	-	-
CN1CCN(Cc2nc3ccccc3c(=O)n2Cc2nc(-c3ccc([N+](=O)[O-])cc3)cs2)CC1	?	-	-	-	22µM	20µM
Cc1cccc(OCC(=O)N(Cc2cccc(Cl)c2)Cc2ccco2)c1C	-	-	.	.	-	-
COc1cc(C)ccc1OCCCOc1ccccc1Br	-	-	-	-	.	-
CC(=O)NCCC(=O)Nc1cccc(S(=O)(=O)N(C)c2ccccc2)c1	-	-	-	-	-	-
O=C(Oc1ccccc1C(=S)N1CCOCC1)c1cccc([N+](=O)[O-])c1	-	-	.	-	79µM	?
CC(=O)Nc1ccc(SCC(=O)c2ccc(Br)s2)cc1	?	50.1µM	.	50.1µM	22.4µM	?
O=C1CCN(C(=O)CSc2ccc(Cl)cc2)N1	-	50.1µM	-	?	14.1µM	?
COc1ccc(CCNC(=S)N2CCN(S(=O)(=O)c3cccc(F)c3)CC2)cc1	-	-	-	.	50µM	-
Cc1cccc(C(=O)OCc2cc(=O)oc3c(C)c(C)ccc23)c1O	-	-	.	-	39.8µM	-
CCOc1c(Cl)cc(C(=O)N(Cc2ccc(N(C)C)cc2)Cc2ccco2)cc1Cl	-	13µM	.	.	?	13µM
CCCCC(c1nnnn1CC1CCCO1)N1CCN(c2nc3ccccc3s2)CC1 (stereo unspecified)	-	50µM	-	-	28µM	-[11.4 µM]
CCN(Cc1ccccc1)S(=O)(=O)c1ccc(F)c(C(=O)Nc2ccc(C(C)C)cc2)c1	-	-	.	.	-	-
C[C@@H]1OC(OC2CC[C@@]3(C)C(CC[C@@]4(C)C3CC=C3C5CC(C)(C)CC[C@]5(C(=O)OC5OCC(O)[C@@H](O)[C@@H]5OC5O[C@@H](C)[C@H](O[C@H]6OC(CO)C(O)C(O)C6O)C(O)C5O)C(O)C[C@@]34C)C2(C)C)C(O)C(O)[C@H]1OC1OCC(O)C(O)[C@H]1O (stereo partly specified)	.	.	.	-	.	.
COc1cccc(C2CC(=O)N3CN(c4cccc(Cl)c4C)CSC3=C2C#N)c1OC (stereo unspecified)	?	25.1µM	.	3.55µM	1.78µM	15.8µM
SMILES	HP1b chromo inh	BAZ2B block	L3MBTL1 block	Sfp PPTase inh	G9a block	JMJD2A Tudor inh
Cc1cc(SCNC(=O)c2ccccc2)ncn1	?	-	.	25µM	?	28µM
Cc1ccccc1NC(=O)NCCc1nc2ccccc2[nH]1	-	-	-	-	-[12.7 µM]	-
Cc1ccc(OCCSc2nc3ccccc3n2CC(=O)N2CCOCC2)c(C)c1	-	?	.	.	-	-
CCn1cc2nc(SCc3cccc(C(F)(F)F)c3)n(Cc3ccc(Cl)cc3)c(=O)c2n1	-	-	.	.	-	-
COC(=O)c1ccccc1NC(=O)COC(=O)CSc1nnc(N)s1	-	-	.	-	28.2µM	-
CCOc1ccc(CCNC(=O)c2ccc3c(c2)c(C)c(C)n3C)cc1	-	?	.	.	?	?
CCc1ccc(NC(=O)Nc2cn(C)c(=O)c3ccccc23)cc1	-	-	.	.	10µM	-
CCOc1ccc(C(c2c(O)nc(SC)[nH]c2=O)c2c(O)nc(SC)[nH]c2=O)cc1	-	.	.	.	.	-
Cc1ccc(O)c(Nc2c3ccccc3nc3ccccc23)c1	?	35µM	.	-	?	?
COc1cccc(C=NN2CCCCCC2)c1OC	?	.	.	.	.	56µM
